Screens as filed in PubChem BioAssay.
a7 integrin act: activates integrin-mediated alleviation for muscular dystrophy; alpha7betagal myoblasts, beta-gal FDG fluorescence, 48 h; Potency, µM (highest dose often 38.3 µM), hits mostly activators; 350,000 tested, 0.064% active; AID 624291; note: nearly all actives have a fitted effect of over 60% in size
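alpha7betagal+/- myoblasts (passage 13, 250/well) treated 48 h at 37C with compounds at 1:260 dilution of DMSO stock. Lysed, then beta-galactosidase activity read as FDG fluorescence (ex 480/em 540) after 30 min, with pre-read for autofluorescence.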
ERG-DNA inh: ERG Ets/DNA interaction inhibition | P11308 | fluorescence polarization, His-ERG Ets domain / labelled DNA | 370,000 tested, 0.028% active | Potency, µM (series often up to 76.9 µM), usual class: inhibitors; active = well fitted inhibition curve with a large enough effect in the polarisation, with a control signal flat; inconclusive = small, poorly fitted or top-dose-only effect, or effect the other way, or a change in a side signal; inactive = no such curve, though single readings can be large or run the other way; the % refers to the polarisation;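 note: polarization taken with two DNA probes labelled with fluorescein and Texas red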
Target sequence (P11308 whole entry, looked up, the tested form may be a part): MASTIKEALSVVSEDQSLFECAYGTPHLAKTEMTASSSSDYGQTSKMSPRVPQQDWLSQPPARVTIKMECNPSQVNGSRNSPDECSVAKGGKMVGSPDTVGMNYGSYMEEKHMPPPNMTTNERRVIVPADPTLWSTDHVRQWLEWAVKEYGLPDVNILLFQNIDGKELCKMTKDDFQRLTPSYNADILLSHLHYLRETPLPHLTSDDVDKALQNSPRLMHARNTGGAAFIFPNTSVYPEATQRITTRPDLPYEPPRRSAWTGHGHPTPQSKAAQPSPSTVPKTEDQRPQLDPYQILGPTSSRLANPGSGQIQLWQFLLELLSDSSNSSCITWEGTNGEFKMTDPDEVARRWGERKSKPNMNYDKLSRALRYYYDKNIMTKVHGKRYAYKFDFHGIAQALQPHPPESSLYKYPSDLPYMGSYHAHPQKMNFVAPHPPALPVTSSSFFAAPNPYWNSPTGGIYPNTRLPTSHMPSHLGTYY
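His-tagged ERG Ets domain (1 uM in the protein solution; 300mM KCl, 50mM Tris-HCl, 1mM EDTA, 1mM DTT, pH 7.5) received compound, then a probe mix of 5 nM fluorescein-DNA and 100nM Texas-615-DNA. Fluorescence polarization was read for both dyes.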
RORgamma inh: inhibitors of mouse ROR gamma transcriptional activity; P51450; Drosophila S2 Gal4-RORgamma UAS-luciferase reporter, 20 h; Potency, µM (titrated, usually from 53.6 µM), most hits filed as inhibitors; 310,000 tested, 5.4% active; note: nearly all actives have a fitted effect of over 60% in size
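Schneider cells (Drosophila), stable Gal4 DBD–ROR gamma + UAS-luc; 1 hr cmpd preincubation; Cu2+ induction 700 uM final; 20 hr ambient; luminescence.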
Gal4-VP16 FLuc: counter-screen for ROR gamma inhibitors: Gal4-VP16 reporter | Drosophila S2 Gal4-VP16 UAS-luciferase, luminescence, 20 h | 310,000 tested, 3.5% active | Potency, µM (doses to about 53.6 µM), most hits filed as inhibitors;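 note: Gal4-VP16 expression switched on by copper sulfate through the metallothionein promoter; nearly all actives have a fitted effect of over 50% in size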
Giardia killer: kills Giardia lamblia; Giardia lamblia trophozoite viability; activity change, % at 7.66 µM, hits read low; AID 540267; 340,000 tested, 0.15% active; in the data active = activity change below about -80%; inconclusive = between about -30% and that limit;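 note: parasites exposed to compound for two days anaerobically before the ATP read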
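Killing of trophozoites was scored by loss of ATP luminescence after a 48 hrs anaerobic exposure to compounds at 37 deg C, using 100 cells per well.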
Each line names hits and unclear results; the compound was inactive in the other large screens. Only a selection was taken, and hits are over-represented in it overall. Unless noted, calls come from the whole dose curve; as a rule, active = well fitted curve in the direction sought with a large enough effect; inconclusive = small, poorly fitted or top-dose-only effect, or another doubt; inactive = no such curve, though single readings can be large; an effect the other way counts as inactive or inconclusive.

Cc1cc(C)c(NC(=S)NCC2CCN(C(C)c3ccccc3)C2)c(C)c1 (stereo not drawn)	RORgamma inh 7.9µM, Gal4-VP16 FLuc inconclusive
COc1cc(C(=O)NCCC2=CCCCC2)ccc1OCc1c(C)noc1C	none (no result: RORgamma inh, Gal4-VP16 FLuc)
COC(=O)c1sc(C(=O)OC)c(C(=O)OC)c1C(=O)OC	none (no result: ERG-DNA inh)
COc1ccc(-c2c[n+](CC(=O)OC3CC(C)CCC3C(C)C)c3n2CCC3)cc1 (stereo not drawn)	RORgamma inh inconclusive, Gal4-VP16 FLuc 7.9µM
COc1ccc2nc(NC(=O)c3cccc(OCc4c(C)noc4C)c3)sc2c1	RORgamma inh 11µM, Gal4-VP16 FLuc inconclusive
COC(=O)c1c[nH]c(=S)n1Cc1ccccc1	none (no result: RORgamma inh, Gal4-VP16 FLuc)
O=C(Nc1ccc(Cl)cc1)[C@@H]1[C@@H]2C(=O)N(c3ccc(Cl)cc3)C(=O)[C@@H]2[C@H]2C=CC=NN21	none
CCCCc1n[nH]c(=S)n1Cc1ccccc1	RORgamma inh 4µM, Gal4-VP16 FLuc 16µM
COc1ccc2c(n1)Sc1nc3ccccc3nc1N2	RORgamma inh inconclusive
Cc1ccc(C)c(SCC(=O)Nc2cc(S(=O)(=O)N3CCOCC3)ccc2C)c1	none (no result: RORgamma inh, Gal4-VP16 FLuc)
CCOc1ccccc1NC(=O)C(NS(=O)(=O)c1ccc2c(c1)CCC(=O)N2)c1ccccc1 (stereo not drawn)	none (no result: a7 integrin act, RORgamma inh, Gal4-VP16 FLuc, Giardia killer)
CC(C)C[C@H](NC(=O)c1nc[nH]c1C(=O)N[C@@H](CC(C)C)C(=O)OC(C)(C)C)C(=O)OCc1ccccc1	RORgamma inh 5µM, Gal4-VP16 FLuc 7.1µM
CCCn1c(NC(=O)CCNC(=O)c2ccccc2Cl)nc2ccccc21	none (no result: RORgamma inh, Gal4-VP16 FLuc)
COc1cc(OC)c2c(=O)c(O)c(-c3ccc(OC)c(OC)c3)oc2c1	RORgamma inh 2.8µM, Gal4-VP16 FLuc inconclusive (no result: a7 integrin act, ERG-DNA inh, Giardia killer)
O=C(/C=C/Nc1ccc(F)c(Cl)c1)c1ccccc1	none
CCCCN(CC)S(=O)(=O)c1ccc(C(=O)Nc2nnc(CSC)o2)cc1	RORgamma inh 0.71µM, Gal4-VP16 FLuc 1µM
COCCCNc1nc(SCc2ccccc2)nc2sc3c(c12)CCC3	RORgamma inh 11.2µM
CCOc1ccc(C(=O)Nc2ncn[nH]2)cc1	none
CC(C)ON(C(C(=O)NO)C(C)C)S(=O)(=O)c1ccc(-c2ccccc2)cc1 (stereo not drawn)	RORgamma inh 10µM, Gal4-VP16 FLuc inconclusive (no result: a7 integrin act, ERG-DNA inh, Giardia killer)
CCCCCCC1(C)NC(=S)N(c2ccccc2)N1 (stereo not drawn)	RORgamma inh 7.1µM
Cc1cccc(NC(=S)N(CCN2CCOCC2)Cc2ccccc2F)c1	RORgamma inh 12.6µM
CC(NC(=O)CN(c1ccc(Cl)cc1)S(C)(=O)=O)c1ccccc1 (stereo not drawn)	none
COc1ccc(OC(C)c2nc3ccccc3[nH]2)cc1 (stereo not drawn)	none (no result: a7 integrin act, RORgamma inh, Gal4-VP16 FLuc, Giardia killer)
COc1ccc(C(=O)NCC(=O)c2ccccc2)cc1	RORgamma inh 10µM
COc1ccc(CCNC(=O)CNC(=O)c2ccccc2Br)cc1OC	none
CCOc1ccc(NC(=O)c2c(NC(=O)CNCCN3CCOCC3)sc3c2CCC3)cc1	RORgamma inh 0.56µM, Gal4-VP16 FLuc 0.1µM
CCOC(=O)C1CCN(C(=S)Nc2ccc(CC)cc2)CC1	RORgamma inh 11µM, Gal4-VP16 FLuc inconclusive
COC(=O)c1sccc1S(=O)(=O)N(CC(=O)NCc1ccc(F)cc1)c1ccccc1	none (no result: a7 integrin act, RORgamma inh, Gal4-VP16 FLuc, Giardia killer)
COc1cccc(/C=C/C(=O)Nc2cccc(C(C)=O)c2)c1OC	RORgamma inh 1.41µM, Gal4-VP16 FLuc inconclusive, Giardia killer inconclusive
C=C(CC1([C@@H](NP(=O)(c2ccccc2)c2ccccc2)[C@H]2C[C@@H]2CCN(C(=O)OCC)S(=O)(=O)c2ccc(C)cc2)CC1)c1ccccc1	none (no result: a7 integrin act, ERG-DNA inh, Giardia killer)
COc1cc(-c2nc(-c3ccc4c(c3)[nH]c(=O)n4C)no2)cc(OC)c1OC	none (no result: a7 integrin act, RORgamma inh, Gal4-VP16 FLuc, Giardia killer)
CCc1cccc(CC)c1NC(=S)NCCc1c(C)[nH]c2ccc(C)cc12	RORgamma inh 3.2µM, Gal4-VP16 FLuc 5µM
CCCC(=O)NC(=S)Nc1cccc(NC(=O)c2ccccc2)c1	RORgamma inh inconclusive, Gal4-VP16 FLuc 3.5µM
O=C(Nc1ccccc1N1CCOCC1)c1ccc([N+](=O)[O-])s1	Giardia killer -89.4 (no result: RORgamma inh, Gal4-VP16 FLuc)
COc1ccc(-n2c(=O)c3c4c(sc3n3c(=S)[nH]nc23)CCC4)cc1	RORgamma inh 11.2µM
C(=C1/CCCC2=C1Nc1ncnn1C2c1ccccc1)/c1ccccc1 (stereo not drawn)	RORgamma inh 2.82µM, Gal4-VP16 FLuc 3.98µM (no result: a7 integrin act, ERG-DNA inh, Giardia killer)
N/C(=N\OC(=O)CC1CCCCC1)c1ccc([N+](=O)[O-])cc1	Gal4-VP16 FLuc 35.5µM
S=C1NCCc2ccc(Cl)cc2C1c1ccccc1 (stereo not drawn)	RORgamma inh 1.26µM, Gal4-VP16 FLuc 2.51µM
